# Hits are enriched below; roughly 17% of the tested compounds scored in any of these assays.
# HepG2 tox: qHTS for Inhibitors of TGF-b: Cytotox Counterscreen | AID 588856, 2011 | 0.76% of 410,000 active | HepG2 CAGA-GFP viability, ATP luminescence, 18 h | Potency, µM (series often up to 46.1 µM), for inactives: at the highest dose activity change, negative = cytotoxicity, most hits filed as cytotoxic
#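 CellTiter-Glo luminescence gave cytotoxicity after 18 hours at 37 degrees C. The cells were HepG2 CAGA-GFP in 1% FBS DMEM, stimulated with 500 pg/mL TGF-beta after compound addition. %Activity was normalised to no-cell wells (complete cell-killing) and DMSO (no toxicity), and curves were fitted and classified.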
# HT1080 IDH1KD tx: qHTS for induction of synthetic lethality in tumor cells producing 2HG: qHTS for the HT-1080-IDH1KD cell line; HT-1080 IDH1 knockdown viability, ATP luminescence, 48 h; AID 686971, 2013; 2% of 360,000 active; Potency, µM (top dose mostly 46.1 µM), for inactives: top-dose activity, negative = toxicity, actives largely listed as cytotoxic;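 also: 0% = DMSO wells and -100% = cell-free medium wells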
#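 Viability of IDH1-knockdown HT-1080 fibrosarcoma cells was assessed by CellTiter-Glo after 48 h at 37 °C with titrated compound; concentration-effect curves were classified by fit quality and response size.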
# HT1080-NT tox: qHTS for induction of synthetic lethality in tumor cells producing 2HG: qHTS for the HT-1080-NT fibrosarcoma cell line | HT-1080-NT fibrosarcoma viability, CellTiter-Glo ATP luminescence, 48 h | Potency, µM (titrated, usually from 46.1 µM), for the others: top-dose activity, negative = less viability, usual class: cytotoxic | 1.6% of 360,000 active | AID 686970, 2013;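 also: NT is the 2HG producing partner of a matched IDH1 knockdown line; 0% = DMSO-treated cells and -100% = media-only wells without cells; nearly all actives have a fitted effect of over 55% in size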
#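 750 cells/well, RPMI + 5% FBS; 2 h settle, compound pin-transfer, 48 h at 37 degrees C. CellTiter-Glo 10 min RT, luminescence. Normalized to DMSO and media-only wells.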
# TGFb SMAD3 inh: qHTS for Inhibitors of TGF-b | HepG2 CAGA-GFP TGF-b/SMAD3 reporter, GFP fluorescence, 18 h; TGF-beta stimulated, 500 pg/mL final | Potency, µM (top dose mostly 46.1 µM), without a hit: top-dose activity, negative = inhibition, actives largely listed as inhibitors | 1.2% of 410,000 active | AID 588855, 2011; also: % is scaled to controls: 0 for no effect and ±100 for the full control effect; nearly all actives have a fitted effect of over 65% in size
#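 Per well, imaged GFP fluorescence of HEPG2 CAGA-GFP cells gives the signal; cells get compound, then TGF-beta (500 pg/mL final), 18 h at 37 degrees C; %Activity versus -TGF-beta and +DMSO controls.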
# TDP1 cell CPT: qHTS for Inhibitors of human tyrosyl-DNA phosphodiesterase 1 (TDP1): qHTS in cells in presence of CPT | 12% of 420,000 active | Potency, µM (series often up to 46.2 µM), inactives show at the highest dose activity change, negative = growth inhibition, actives largely listed as inhibitors | chicken DT40 Tdp1-/-;hTDP1 cells + 20 nM CPT, ATP luminescence, 48 h; also: % is scaled to controls: 0 for no effect and ±100 for the full control effect; nearly all actives have a fitted effect of over 55% in size
#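 Cell growth measured by CellTiter-Glo luminescence after a minimum 48 h, 37 C compound exposure with 20 nM CPT in Tdp1-knockout DT40 cells stably expressing hTDP1, seeded 400/well; qHTS titration format.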
# DT40 TDP1 no CPT: qHTS for Inhibitors of human tyrosyl-DNA phosphodiesterase 1 (TDP1): qHTS in cells in absence of CPT; DT40 Tdp1-/- hTDP1 cells, no CPT, ATP luminescence, 48 h; Potency, µM (highest dose often 46.2 µM), without a hit: at the highest dose activity change, negative = growth inhibition, actives largely listed as inhibitors; 15% of 420,000 active; AID 686978, 2013; also: % is scaled to controls: 0 for no effect and ±100 for the full control effect; nearly all actives have a fitted effect of over 55% in size
#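 Compound effects on proliferation are scored in DT40 Tdp1-/-;hTDP1 cells in the absence of CPT. ATP levels (CellTiter-Glo luminescence) are recorded after a ≥48 hr, 37 °C incubation.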
# An asterisk follows results filed as active; ? = inconclusive; nt = not tested or not shown; [ ] = remark or other dose. Calls follow the shape of the dose curve; as a rule, active = well fitted curve in the direction sought with a large enough effect; inconclusive = small, poorly fitted or top-dose-only effect, or another doubt; inactive = no such curve, though single readings can be large; an effect the other way counts as inactive or inconclusive. Potency is read from the fitted curve at half-maximal effect.
SMILES,HepG2 tox,HT1080 IDH1KD tx,HT1080-NT tox,TGFb SMAD3 inh,TDP1 cell CPT,DT40 TDP1 no CPT
CCOc1ccc(CN(C)C(=O)CNC(=O)c2ccccc2)cc1,-7%,1%,15%,2%,-19%,5%
CCCOC(=O)c1ccc(NC(=O)Cc2csc(C)n2)cc1,-2%,nt,nt,-32%,-37%,?
CCN(C(=O)c1sc2nc3n(c(=O)c2c1C)CCCC3)c1ccccc1F,-27%,nt,nt,1%,?,?
Cc1cc(C)nc(SCc2nnc(SCC(=O)Nc3nc(-c4ccccc4)cs3)n2-c2ccccc2)n1,-2%,4%,4%,0%,?,18µM*
CCOc1ccc(-c2cn(-c3ccccc3OC)c(=S)[nH]2)cc1,5%,26µM*,?,0%,?,18µM*
CC12CCC(=O)N1C(C(=O)Nc1cc(S(=O)(=O)N3CCCCCC3)ccc1OCC(F)(F)F)CS2 (stereo unspecified),-4%,-1%,-11%,1%,?,-22%
CN(C)C(CNC(=O)c1cc(S(=O)(=O)N(C)Cc2ccccc2)ccc1Cl)c1ccco1 (stereo unspecified),-14%,3%,0%,-15%,12µM*,12µM*
CCOc1cc(CN2CCN(c3cccc(C(F)(F)F)c3)CC2)ccc1O,-45%,?,-20%,10%,16µM*,16µM*
CC(C)(C)c1ccc(S(=O)(=O)N2CCCCC2C(=O)NCc2ccccn2)cc1 (stereo unspecified),-27%,5%,3%,-19%,23µM*,?
CC(C)(C)OC(=O)NC(CNCc1ccccc1)Cc1ccccc1 (stereo unspecified),-23%,-1%,-3%,3%,13µM*,?
COc1ccccc1NC(=O)CC1C(=O)NCCN1C(=O)Nc1ccc(Cl)c(Cl)c1 (stereo unspecified),-99%,?,16µM*,?,?,-23%
COc1ccc(Cl)cc1N(CC(=O)N1CCCCCC1)S(C)(=O)=O,8%,12%,14%,15%,7%,13%
CCCC(=O)Nc1cc(S(=O)(=O)N(CC)CC)ccc1Cl,16%,17%,10%,-2%,-9%,?
C[C@@H]1CNC(=O)c2c(C(=O)NC3CCN(C(=O)OC(C)(C)C)CC3)ncn21,-3%,0%,-1%,-10%,-1%,-5%
O=C(Nc1cccc2c1CCCC2)C1CCN(c2nnnn2-c2ccccc2)CC1,-2%,-3%,8%,-9%,?,16µM*
Cc1ccc(N(C)C(=O)c2sc3nc4n(c(=O)c3c2C)CCCC4)cc1C,-60%,nt,nt,-25%,23µM*,18µM*
O=C(CC1CCCC1)Nc1ccc(Br)cc1,-7%,-15%,1%,-7%,-1%,-14%
O=C(Nc1ccccc1C(=O)NCc1ccco1)Nc1cccc2ccccc12,0%,?,?,3%,21µM*,12µM*
CCOc1ccc(NC(=O)c2nc(S(=O)(=O)Cc3ccc(F)cc3)ncc2Cl)cc1,-96%,nt,nt,11µM*,0.5µM*,0.4µM*
Nc1cc(Cl)ccc1C(=O)OCC(=O)N1CCCCCC1,3%,28%,20%,3%,-19%,6%
Nc1cc(S(=O)(=O)Nc2ccc(Br)cc2)ccc1Cl,11µM*,?,-18%,?,?,?
